Shown are actives, neighbours in structure and some others; about 3.2% of the full set was active somewhere.
SKN-1 inh – suppressors of acrylamide-induced Pgst-4::GFP reporter in worms, primary screen, SKN-1 inhibitor project, whole organism, uHTS, GFP/RFP fluorescence ratio, strain VP596. C. elegans VP596 Pgst-4::GFP/RFP ratio, 24 h. 360,000 compounds, 0.49% hits. inhibition, % at 21.8 µM. AID 624304, 2012;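 active means interference check ratio from 0.5 to 1.5 plus GFP to RFP signal ratio inhibition reaching or exceeding a fixed threshold, cut at about 30% in these data, passing the limit was not always enough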
MEKK2 WT-MEK5 – modulators of MEK5 binding to wildtype MEKK2, primary screen, biochemical, multiplex bead flow cytometry, Alexa488-MEK5; Mitogen-activated protein kinase kinase kinase 2 (Homo sapiens), Q9Y2U5; Alexa488-MEK5 binding to MEKK2 WT; actives lie on both sides; binding response (% of control), % at 10 µM; 290,000 compounds, 1.1% hits; in the data active means binding response below about 67% or above about 130%
NRP1-CendR mod – modulators of CendR peptide binding to NRP-1, primary screen, biochemical, fluorescence polarization, uHTS | AID 602438, 2012 | 360,000 compounds, 0.85% hits | inhibition, % at 25 µM | Neuropilin-1 (Homo sapiens), O14786 | FAM-RPARPAR peptide binding to NRP-1;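 active means inhibition or corrected inhibition above about 18%, plus a signal ratio from 0.5 to 1.5, limit read from the data, passing the limit was not always enough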
Target sequence (O14786 whole entry, looked up): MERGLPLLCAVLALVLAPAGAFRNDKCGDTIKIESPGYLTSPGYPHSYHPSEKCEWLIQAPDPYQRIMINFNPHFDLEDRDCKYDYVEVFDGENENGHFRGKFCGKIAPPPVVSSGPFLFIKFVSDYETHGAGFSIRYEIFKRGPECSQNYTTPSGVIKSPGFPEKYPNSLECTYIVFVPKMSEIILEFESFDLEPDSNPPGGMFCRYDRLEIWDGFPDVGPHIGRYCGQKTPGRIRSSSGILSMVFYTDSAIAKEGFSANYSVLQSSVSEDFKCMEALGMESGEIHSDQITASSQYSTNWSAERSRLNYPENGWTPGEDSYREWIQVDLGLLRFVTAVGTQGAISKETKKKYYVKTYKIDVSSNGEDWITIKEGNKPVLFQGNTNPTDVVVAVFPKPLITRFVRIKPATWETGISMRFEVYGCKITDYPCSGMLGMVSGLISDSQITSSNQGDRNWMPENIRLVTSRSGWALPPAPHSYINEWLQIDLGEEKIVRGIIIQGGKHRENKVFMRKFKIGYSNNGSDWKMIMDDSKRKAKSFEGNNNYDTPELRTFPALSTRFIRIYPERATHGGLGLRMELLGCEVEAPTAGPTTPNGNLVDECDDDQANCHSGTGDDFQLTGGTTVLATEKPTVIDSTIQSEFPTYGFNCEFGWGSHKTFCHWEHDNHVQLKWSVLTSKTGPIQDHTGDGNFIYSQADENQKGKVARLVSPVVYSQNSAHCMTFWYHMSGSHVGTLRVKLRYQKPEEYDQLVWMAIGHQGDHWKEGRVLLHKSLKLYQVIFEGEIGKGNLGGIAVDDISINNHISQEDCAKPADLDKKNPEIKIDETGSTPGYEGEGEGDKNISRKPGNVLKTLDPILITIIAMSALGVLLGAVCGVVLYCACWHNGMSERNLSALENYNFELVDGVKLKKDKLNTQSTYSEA
MEKK3 PB1 HTS – modulators of MEKK3-MEK5 PB1 binding, primary screen, biochemical, wildtype MEKK3, multiplex bead flow cytometry, Alexa488-MEK5. bead-based flow cytometry, Alexa488-MEK5 binding to MEKK3; actives lie on both sides; 0 = blocked by unlabeled MEK5, 100 = vehicle. 290,000 compounds, 1.4% hits. binding response (% of control), % at 10 µM. Mitogen-activated protein kinase kinase kinase 3 (Homo sapiens), Q99759. AID 1529, 2009;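 active means binding response more than 3 SD above or below the average of its plate-row segment, actives on both sides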;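 further: Alexa488 bead fluorescence after subtracting the streptavidin-only scavenger bead signal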
MEKK2 mut-MEK5 – MEK5 binding signal on mutant MEKK2 PB1, primary screen, biochemical, multiplex bead flow cytometry, Alexa488-MEK5 | Alexa488-MEK5 binding to MEKK2 mutant | percent response, % at 10 µM | 290,000 compounds, 0.35% hits; in the data active means percent response above about 24%, passing the limit was not always enough
MEKK2wt confirm – modulators of MEK5 binding to wildtype MEKK2, confirmation, biochemical, single concentration, multiplex bead flow cytometry; shares compounds with MEKK3 PB1 HTS; Alexa488-MEK5 binding to MEKK2 WT; actives lie on both sides; binding response (% of control), % at 10 µM; 5,900 compounds, 2.4% hits; AID 1892, 2009; in the data active means binding response below about 16% or above about 210%; inactive means in between
MEKK2mut-MEK5 – mutant MEKK2 PB1-MEK5 binding signal retest – biochemical, single concentration, multiplex bead flow cytometry, confirmation | shares compounds with MEKK3 PB1 HTS | percent response, % at 10 µM | 5,900 compounds, 2% hits | Alexa488-MEK5 binding to MEKK2 mutant | AID 1893, 2009; in the data active means percent response mostly above about 71%, no sharp cut-off; inactive means mostly below about 38%;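 further: higher means compound restores mutant binding toward wildtype level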
MEKK3-MEK5 inh – MEKK3 wild-type PB1 binding to MEK5, inhibitors, confirmation, biochemical, bead multiplex flow cytometry, single concentration, wildtype. Alexa488-MEK5 binding to MEKK3; stronger effect = lower value. 5,900 compounds, 1.8% hits. AID 1894, 2009. binding response (% of control), % at 10 µM. shares compounds with MEKK3 PB1 HTS;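 active means binding response below 72% of control, or above a set upper limit, though filed actives all read lower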;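 further: 100% = DMSO only wells and 0% = binding blocked by excess unlabeled MEK5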
* hit, by the source's call; / = not tested or not shown; [ ] = dose if it differs, or a comment.

SMILES	SKN-1 inh	MEKK2 WT-MEK5	NRP1-CendR mod	MEKK3 PB1 HTS	MEKK2 mut-MEK5	MEKK2wt confirm	MEKK2mut-MEK5	MEKK3-MEK5 inh
CCS(=O)(=O)N1CCN(c2ccc([N+](=O)[O-])c(NC(C)c3ccccc3)c2)CC1 (stereo not drawn)	8.9	102.0	10.9	103.0	5.0	/	/	/
CCc1ccc2c(CN3CCN(S(=O)(=O)c4cccs4)CC3)cc(=O)oc2c1	6.3	100.0	-10.1	135.0*	1.0	92.0	-8.0	98.0
CC1CCN(c2nc(-c3cccnc3)nc3scc(-c4ccccc4)c23)CC1	14.7	92.0	-9.3	92.0	-1.0	/	/	/
CCOC(=O)N1CCN(C(=O)C2CCC(=O)N(Cc3ccccc3OC)C2)CC1 (stereo not drawn)	8.5	/	1.4	/	/	/	/	/
COC(=O)C[C@@H]1C=C[C@H](NC(=O)Nc2cc(F)ccc2F)[C@@H](CO)O1	4.2	/	-11.8	/	/	/	/	/
NNc1nc2ccc(Cl)cc2s1	6.8	105.0	4.5	132.0*	0.0	106.0	0.0	103.0
CCN(CC)CCNC(=O)c1ccc(NC(=O)C2CCN(c3ncnc4sc(C)c(C)c34)CC2)cc1	-4.9	147.0*	3.2	105.0	16.0	-5.0*[inhibitor]	9.0	90.0
C=CCN(Cc1nc(-c2ccc(OC)cc2)no1)C(=O)c1ccc2c(c1)OCO2	-4.7	99.0	7.7	100.0	1.0	/	/	/
CC(C)c1ccc(C2N3CC4([N+](=O)[O-])CN2CC([N+](=O)[O-])(C3)C4(C)C)cc1 (stereo not drawn)	6.8	95.0	1.3	71.0*[inhibitor]	-1.0	95.0	-8.0	96.0
Cc1ccc(Nc2nnc(SCC(=O)c3ccc(Br)s3)s2)c(C)c1	7.7	94.0	-4.5	72.0*[inhibitor]	2.0	97.0	-8.0	99.0
CC1(C)CC(=O)C(Sc2ccc(Br)cc2)=C(O)C1	-7.5	84.0	-0.9	73.0*[inhibitor]	-4.0	98.0	-7.0	90.0
O=C(Cn1nnc(-c2cccs2)n1)NNC(=O)c1ccccc1Cl	-1.3	112.0	5.3	128.0*	24.0	101.0	1.0	100.0
Cc1ccc(S(=O)(=O)CC(=O)NCc2ccccc2)cc1	13.7	104.0	-6.5	100.0	13.0	/	/	/
CCOC(=O)[C@]12CCCC=C1N(Cc1ccccc1)C(=O)[C@H](CC(=O)N1CCCCCC1)C2	5.0	/	3.5	/	/	/	/	/
O=C(O)c1ccc(-c2sc(Nc3ccccc3)n[n+]2-c2ccccc2)cc1	-5.2	95.0	3.7	99.0	-4.0	/	/	/
Fc1ccccc1CNC(=S)Nc1cccc(C(F)(F)F)c1	-5.3	99.0	-5.4	134.0*	-1.0	110.0	8.0	111.0
CN(C)c1ccc(C2N(c3ccc(F)cc3)C(=O)C3CCCN32)cc1 (stereo not drawn)	15.0	18.0*	-12.3	92.0	19.0	/	/	/
Cc1ccc2c(c1)C(=NC1CCCCC1)c1cc3ccccc3nc1-2	1.7	101.0	-2.6	67.0*[inhibitor]	1.0	107.0	7.0	105.0
O=c1c2ccccc2c(C=NC2CCN(Cc3ccccc3)CC2)c(O)n1Cc1ccc2c(c1)OCO2	/	154.0*	/	101.0	18.0	156.0	20.0	96.0
CC1=NNC(=O)C1Cc1ccccc1 (stereo not drawn)	-2.5	/	7.4	/	/	/	/	/
O=C(C[n+]1cccc(C(=O)N/N=C/c2cccc([N+](=O)[O-])c2)c1)c1ccccc1	-3.3	/	-7.9	/	/	/	/	/
COc1ccc(C)cc1N(C(=O)COc1cccc(F)c1)c1nc2ccccc2s1	5.1	108.0	-4.4	143.0*	1.0	96.0	-7.0	87.0
Cc1ccc(S(=O)(=O)N(CC(=O)N2CCc3ccccc3C2)c2ccc(Cl)c(Cl)c2)cc1	13.9	111.0	-2.1	146.0*	1.0	99.0	6.0	106.0
COCCNC(=O)C(c1ccccc1)N(C(=O)Cn1nnc2ccccc21)c1cccnc1 (stereo not drawn)	12.6	110.0	5.8	108.0	10.0	/	/	/
CCN(CC)C(=O)CN(c1cc(Cl)ccc1OC)S(C)(=O)=O	6.2	101.0	10.7	100.0	2.0	/	/	/
SMILES	SKN-1 inh	MEKK2 WT-MEK5	NRP1-CendR mod	MEKK3 PB1 HTS	MEKK2 mut-MEK5	MEKK2wt confirm	MEKK2mut-MEK5	MEKK3-MEK5 inh
CC(=O)Nc1ccc(S(=O)(=O)Nc2ccc(NC(=O)c3ccco3)cc2)cc1	-0.8	/	13.0	/	/	/	/	/
Cc1noc(C)c1C(=O)OCC(=O)/C=C1/N(C)c2ccccc2C1(C)C	6.6	/	9.0	/	/	/	/	/
NC1=NC[C@H](Cc2ccccc2)N1CCCCC1CCCCC1	0.7	151.0*	10.4	111.0	13.0	132.0	13.0	106.0
Cc1ccc(C)c(N2CCN(C(=O)c3ccc(CSc4nc5ccncc5[nH]4)cc3)CC2)c1	12.2	2.0*[inhibitor]	-0.6	1.0*[inhibitor]	-13.0	102.0	4.0	101.0
CC(=O)NN1C(=O)/C(=C2/Sc3ccc(Cl)cc3N2C)SC1=S	-14.1	103.0	-12.4	101.0	6.0	/	/	/
COc1cccc2[nH]c3c(N4CCc5ccccc5C4)ncnc3c12	/	147.0*	/	103.0	26.0	152.0	26.0	108.0
COc1ccc(C(OCC(O)CNCCc2ccc(S(N)(=O)=O)cc2)c2ccc(OC)cc2)cc1 (stereo not drawn)	-13.4	121.0	-5.1	100.0	11.0	/	/	/
COc1cccc(Nc2nc3cc(C)ccc3cc2C)c1	3.6	/	-2.7	/	/	/	/	/
O=C(COC(=O)CN1C(=O)C2CC=CCC2C1=O)Nc1cccc([N+](=O)[O-])c1 (stereo not drawn)	17.4	/	9.1	/	/	/	/	/

Screening data (PubChem)
